In PubChem BioAssay AID504727 (Broad Institute, 2011):
Active and inactive are the calls of the source.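 How the source made its calls: active means fitted half-maximal concentration AC50 at or below ten times the highest valid tested dose, with signal falling as DNA is displaced (actives reach about 34 µM in these data); inconclusive means flat fit at moderate signal loss, or poor fit quality; inactive means the rest, including signal rising instead of falling.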

assay: DNA intercalators displacing acridine orange, dose response, artefact control for KSHV LANA DNA-binding inhibitor project, biochemical, fluorescence polarization, cherry-picked samples, set 2 (AID 504727); conditions: AC50: Acridine orange-DNA displacement; series mostly up to 35 µM

Structure (SMILES)	AC50
COC(=O)Cn1c(=NC(=O)c2sc3ccccc3c2Cl)sc2cc(S(N)(=O)=O)ccc21	inactive
CCN(CC)c1ccc2cc(S(=O)(=O)c3ccc(C)cc3)c(=O)oc2c1	inactive
CCC(C)[C@H](NC(=O)[C@@H]1Cc2ccccc2CN1)C(=O)Nc1ccc2c(c1)OCO2 (some centres not stated)	inactive
O=C(O)/C(=C\c1cccs1)Sc1nnc(-c2ccc(F)cc2)o1	inactive
COc1cccc(-c2cc(C(=O)N3CCN(S(=O)(=O)c4ccccc4)CC3)[nH]n2)c1	inactive
Cn1c(=O)c2c(nc(N/N=C/c3ccc(OC(=O)c4ccco4)cc3)n2Cc2ccc(F)cc2)n(C)c1=O	inactive
O=C(OCCN1C(=O)c2cccc3c(N4CCOCC4)ccc(c23)C1=O)c1ccc(Cl)cc1	18.5 µM (active)
CCn1c(-c2ccc([N+](=O)[O-])cc2)n[nH]c1=S	inactive
COC(=O)c1ccc(Oc2nc(Nc3ccc(F)cc3)nc(N3CCCC3)n2)cc1	inactive
CCc1noc(C)c1C(=O)N1CCCC(N2CCN(c3ccc(F)cc3)CC2)C1 (configuration not stated)	inactive
Nc1ccc(-c2nc3ccc(C(=O)O)cc3s2)cc1	inactive
CN(N=Nc1ccc([N+](=O)[O-])cc1)c1ccccc1	11 µM (active)
CNC(=S)Nc1cccc(C(=O)OC)c1	inactive
O=c1[nH]nc(CSCc2ccccc2Cl)[nH]1	inactive
O=c1[nH]c(=S)[nH]c2c1C(c1ccc(Br)cc1)c1c([nH]c(=S)[nH]c1=O)O2	inactive
COc1ccccc1CNC(=O)C(=O)NCC1CCCN1S(=O)(=O)c1cccs1 (configuration not stated)	inactive
CC(C(=O)Nc1ccc(C(=O)O)c(O)c1)N1C(=O)/C(=C\c2ccco2)SC1=S (configuration not stated)	inactive
